Measured values from the supplement of paper PMC10338343.

system: MILI (PIWIL2) piRISC loaded with L1MC piRNA (26 nt); experiment: pre-steady-state target cleavage rate (min^-1); guide: L1MC piRNA 5'p-UAACUAAAUACUAUGCAAGCUGUAGG; MIWI and MILI are mouse PIWI proteins and EfPiwi is from a freshwater sponge; tags in brackets are library labels; higher = faster piRNA-guided slicing of the target; conditions: auxiliary factor: none (no GTSF1)
Outline: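 Using HEPES–potassium acetate buffer at 33 °C, 1 nM active affinity-purified piRISC with a single synthetic guide was mixed with 0.1 nM transcribed, DNA-blocked target RNA library for 0–8 or 0–960 min, with or without 500 nM GTSF1 partner protein. Uncleaved targets were sequenced and normalised to depth and to weakly complementary targets, and three trials were pooled with k3 capped at 0.0001 min^-1. A burst-and-steady-state fit gave the pre-steady-state cleavage rate.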

pre-steady-state target cleavage rate, < 0.0001:
UCCUGGAUGUCGAUCCAUAGUAUUUUGUUA, UCCUGGAUGUCGAACCAAAGUAUUUAGUAA, UCCUGGAUGUGCUUGCAUACAUAAAUCAAA [g12:g20:cont:t1A], UCCUGGAUGUCGAACCAUUGUAAUUAGUUA, UCCUGGAUCAGCUUCCAUAGUAUUAAGUUA
